Assay results taken from PubChem BioAssay AID743449 (Broad Institute, 2014).
Several values for one entry are separate records, joined by “and”; a condition that tells them apart may be missing. Identical values can stand only once. The campaign covered roughly 9,900 compounds. About 90 (0.9%) were called active. Another 2% or so got no clear call; they are omitted. Only a selection was taken, and actives are over-represented in it overall. Values without a mark were called inactive.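 How the source made its calls: active means mean normalized replicate activity at least 50 and at least half of replicates each reaching 50; inconclusive means only one of the two criteria met; inactive means neither criterion met.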

experiment: reduction of CTGF mRNA in DLD1 cells – DLD1 colon cancer cells, RT-qPCR, single point, primary screen (AID 743449); conditions: 24 h, at 12.5 µM, stronger effect = higher value;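 further: 0% = neutral control wells and 100% = dasatinib control wells; higher means stronger suppression of CTGF expression like dasatinib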

Row | SMILES | inhibition
1 | C/C=C/c1ccc([C@@H]2[C@@H](C#N)N(c3nc(CC)cs3)[C@@H]2CO)cc1 | 44.5%
2 | C[C@H](O)C#Cc1ccc([C@@H]2[C@@H](CO)N3CCCCN(C(=O)c4ccc5c(c4)OCO5)C[C@H]23)cc1 | -21.5%
3 | C[C@@H](NC(=O)C[C@@H]1C[C@H]2c3cc(NS(=O)(=O)c4ccc(F)cc4)ccc3O[C@H]2[C@@H](CO)O1)c1ccccc1 | -0.447%
4 | COCC(=O)Nc1ccc2c(c1)[C@H]1C[C@@H](CC(=O)N3CCOCC3)O[C@H](CO)[C@H]1O2 | -2.81%
5 | Cc1ccc(S(=O)(=O)N2CC[C@@H]3[C@H](CO)Nc4ccc(-c5cccc(C(=O)N(C)C)c5)cc4[C@@H]32)cc1 | -15%
6 | CS(=O)(=O)N1CC(=O)N2[C@H](CO)[C@@H](c3ccc(C#Cc4ccc(F)cc4)cc3)[C@H]2C1 | 43.4%
7 | CCS(=O)(=O)Nc1ccc2c(c1)C(=O)N(C)[C@H]1CC[C@H](CC(=O)N3CCN(C)CC3)O[C@H]1CO2 | 51.4% (active)
8 | C[C@H]1CN([C@@H](C)CO)C(=O)c2cc(C#Cc3ccccc3)cnc2O[C@@H]1CN(C)C(=O)c1ccccc1 | 34.5%
9 | C/C=C/c1cccc(-c2nc(C(=O)Nc3nccs3)cc3c2[C@@H](CCO)N(C(=O)NC(C)C)C3)c1 | 59.6% (active)
10 | CN1CCN(C(=O)C[C@@H]2CC[C@H]3[C@@H](COc4ccc(NC(=O)C5CCOCC5)cc4C(=O)N3C)O2)CC1 | 51.1% (active)
11 | CCCNC[C@@H]1[C@@H](c2ccc(C3=CCCCC3)cc2)[C@@H](CO)N1C(=O)C1CCC1 | -79.5%
12 | Cc1ccc(S(=O)(=O)N[C@H]2C=C[C@H](CC(=O)NCc3ccc(Cl)c(Cl)c3)O[C@H]2CO)cc1 | 52.5% (active)
13 | CCNC(=O)C[C@H]1CC[C@@H]2[C@H](COC[C@H](O)CN2C(=O)C2CCCC2)O1 | -1.66%
14 | O=C(NCc1cccc(F)c1)[C@H]1[C@H](CO)[C@H]2Cn3c(ccc(-c4ccncc4)c3=O)[C@@H]1N2CC1CC1 | -29.8%
15 | C[C@H](CO)N1C[C@H](C)[C@@H](CN(C)C(=O)Nc2ccccc2)OCCCC[C@H](C)Oc2ccc(NC(=O)Nc3ccccc3)cc2C1=O | 20%
16 | C[C@@H]1CN([C@@H](C)CO)C(=O)Cc2cc(NC(=O)C3CCCCC3)ccc2O[C@@H]1CN(C)Cc1ccc(Cl)c(Cl)c1 | 50.3% (active)
17 | CN(C)C(=O)c1cc2c(c(-c3cccc(C4=CCCCC4)c3)n1)[C@@H](CCO)N(S(C)(=O)=O)C2 | -7.52%
18 | O=C(Nc1ccc2c(c1)[C@H]1C[C@H](CC(=O)N3CCc4ccccc4C3)O[C@H](CO)[C@H]1O2)c1ccc2c(c1)OCO2 | 17%
19 | COc1cccc(NC(=O)N[C@H]2CC[C@@H](CC(=O)N3CCN(C)CC3)O[C@@H]2CO)c1 | -6.95%
20 | COc1cccc(S(=O)(=O)N[C@H]2CC[C@H](CC(=O)NC3Cc4ccccc4C3)O[C@H]2CO)c1 | 3.79%
21 | Cc1cccc(-c2ccc([C@@H]3[C@@H](CO)N4CCCCN(S(=O)(=O)c5ccccc5F)C[C@H]34)cc2)c1 | 15.5%

Row | SMILES | inhibition
22 | O=C(C[C@H]1CC[C@H]2[C@@H](COC[C@@H](O)CN2C(=O)c2ccc3c(c2)OCO3)O1)NC1CCC1 | 11%
23 | CO[C@@H]1CC[C@H]2CCOc3ccc(C#N)cc3C(=O)N(C)C[C@@H](c3ccccc3)CC(=O)N(C)C[C@@H]1O2 | -20.2%
24 | O=C(Nc1ccc2c(c1)[C@@H]1C[C@H](CC(=O)N3CCc4ccccc4C3)O[C@@H](CO)[C@@H]1O2)c1ccc2c(c1)OCO2 | -4.94%
25 | O=C(Nc1ccc(C(F)(F)F)cc1)Nc1ccc2c(c1)[C@@H]1C[C@H](CC(=O)N3CCc4ccccc4C3)O[C@@H](CO)[C@@H]1O2 | -25%
26 | CC(C)[C@H]1CC=CC[C@@H](C)Oc2ccccc2C(=O)N(C)[C@H](C(C)C)C(=O)N1 (mixture of isomers) | 34.9%
27 | COCC(=O)N1CC(=O)N2[C@H](CO)[C@H](c3ccc(C#CC4CC4)cc3)[C@@H]2C1 | -14.5%
28 | COc1ccccc1C(=O)Nc1ccc2c(c1)C(=O)N(C)C[C@H](OC)[C@@H](C)CN(C(C)=O)[C@@H](C)CO2 | 64.2% (active)
29 | C[C@@H]1CN([C@@H](C)CO)C(=O)c2cccc(NS(=O)(=O)c3ccc(F)cc3)c2O[C@@H]1CN(C)Cc1ccc(Cl)c(Cl)c1 | -11.4%
30 | COc1ccc2c3c([nH]c2c1)[C@H](CO)NCC31CCN(C(=O)Cc2cccnc2)CC1 | 51% (active)
31 | COCC(=O)NC[C@@H]1[C@@H](c2ccccc2)[C@H](CO)N1C(=O)c1ccccc1 | 19.2%
32 | O=C(c1cccc(F)c1)N1CCCCN2[C@H](C1)[C@H](c1ccc(C#CC3(O)CCCC3)cc1)[C@@H]2CO | 24%
33 | C[C@H]1CC=CC[C@H](c2cccc(Cl)c2)NC(=O)[C@H](Cc2ccccc2)N(C)C(=O)c2ccccc2O1 (mixture of isomers) | -228%
34 | O=C(c1cccc(F)c1)N1CCCCN2[C@@H](CO)[C@H](c3ccc(C#CC4(O)CCCC4)cc3)[C@@H]2C1 | 68.7% (active)
35 | C[C@@H]1CN([C@H](C)CO)C(=O)c2ccccc2-c2ccccc2CO[C@@H]1CN(C)Cc1cccnc1 | -8.82%
36 | C[C@H](CO)N1C[C@H](C)[C@H](CN(C)C(=O)Nc2ccc(-c3cccs3)cc2)OCc2cnnn2CCCC1=O | 13.8%
37 | C[C@@H]1CN([C@H](C)CO)C(=O)c2cc(C#Cc3ccccc3)cnc2O[C@@H]1CN(C)C(=O)c1ccccc1 | 14.1%
38 | CC(C)NC(=O)N[C@@H]1CC[C@H](CC(=O)NCCCN(C)C)O[C@@H]1CO | 50.2% (active)
39 | COc1ccc(NC(=O)N(C)C[C@H]2Oc3c(NC(=O)CCCCCC(=O)Nc4ccccc4N)cccc3C(=O)N([C@H](C)CO)C[C@@H]2C)cc1 | 51% (active)
40 | C[C@@H]1CCCCO[C@H](CN(C)C(=O)Nc2ccccc2)[C@H](C)CN([C@@H](C)CO)C(=O)c2cc(NC(=O)Nc3ccccc3)ccc2O1 | 0.777%
41 | NCC[C@H]1CC[C@H](NC(=O)NC2CCCCC2)[C@@H](CO)O1 | 23.6%
42 | C[C@H]1CN([C@@H](C)CO)C(=O)c2ccccc2-c2ccccc2CO[C@H]1CN(C)S(=O)(=O)c1cn(C)cn1 | 10.4%

Row | SMILES | inhibition
43 | COc1cccc(C#Cc2ccc3c(c2)O[C@H](CN(C)C(=O)CN2CCOCC2)[C@H](C)CN([C@@H](C)CO)S3(=O)=O)c1 | 22.3%
44 | O=C(C[C@@H]1C=C[C@@H](NC(=O)c2ccncc2)[C@H](CO)O1)NCC1CC1 | 15.8%
45 | CCCN1C[C@H](C)[C@H](OC)CN(C)C(=O)c2ccc(NS(=O)(=O)c3cn(C)cn3)cc2OC[C@H]1C | -8.06%
46 | C[C@H](CO)N1C[C@H](C)[C@H](CN(C)C(=O)Nc2ccc(C(F)(F)F)cc2)Oc2c(NC(=O)c3ccc(-c4nccs4)cc3)cccc2C1=O | -20.1%
47 | CCCC(=O)Nc1ccc2c(c1)C(=O)N(C)C[C@H](OC)[C@@H](C)CN(C(=O)c1ccccn1)[C@@H](C)CO2 | 25.7%
48 | CCS(=O)(=O)Nc1ccc2c(c1)C(=O)N(C)[C@@H]1CC[C@H](CC(=O)N3CCN(C)CC3)O[C@H]1CO2 | 0.381%
49 | C[C@@H]1CN([C@@H](C)CO)C(=O)c2ccccc2-c2ccccc2CO[C@H]1CN(C)C(=O)Nc1ccc(-c2ccccc2)cc1 | 73.6% (active)
50 | CCCC(=O)N1CC2(C1)CN(CC1CC1)[C@@H](CO)c1[nH]c3cc(OC)ccc3c12 | -16.5%
51 | O=C(C[C@H]1CC[C@H]2NC[C@H](O)COC[C@@H]2O1)N1CCc2ccccc2C1 | 1.25%
52 | COc1ccc(NC(=O)N(C)C[C@@H]2Oc3c(NC(=O)CCCCCC(=O)Nc4ccccc4N)cccc3C(=O)N([C@@H](C)CO)C[C@H]2C)cc1 | 1.84%
53 | COc1ccc([C@H]2C/C=C\C[C@H](c3ccc4c(c3)OCO4)NC(=O)[C@H](c3ccccc3)CC(=O)N2)c(OC)c1 | -62.1%
54 | CS(=O)(=O)N1[C@H](CO)[C@@H](c2ccc(-c3ccccc3F)cc2)[C@@H]1C#N | 16.4%
55 | CNC[C@@H]1OCCCC[C@H](C)Oc2ccc(NS(=O)(=O)c3ccc(F)cc3)cc2C(=O)N([C@@H](C)CO)C[C@H]1C | -4.63%
56 | Cc1noc(C)c1NC(=O)N(C)C[C@@H]1Oc2cc(C#CCN(C)C)ccc2S(=O)(=O)N([C@H](C)CO)C[C@H]1C | -1.27%
57 | O=C(C[C@@H]1CC[C@H]2[C@@H](COC[C@H](O)CN2C(=O)Nc2ccc(Cl)cc2)O1)NCC1CCCCC1 | 4.31%
58 | C[C@H](CO)N1C[C@H](C)[C@@H](CN(C)S(=O)(=O)c2ccc([N+](=O)[O-])cc2)OCc2ccccc2-c2c(n(C)c3ccccc23)C1=O | 63.8% (active)
59 | CN1C(=O)c2cc(NC(=O)Cc3cccs3)ccc2OC[C@@H]2O[C@@H](CC(=O)NCCc3ccncc3)CC[C@H]21 | 60.1% (active)
60 | O=C(c1cnccn1)N1C[C@@H]2N[C@H](C1)C2c1ccc(/C=C/c2ccccc2)cc1 (stereo partly drawn) | -30.1% and 19.5%
61 | Cc1ccc(S(=O)(=O)Nc2ccc3c(c2)CC(=O)N([C@@H](C)CO)C[C@H](C)[C@@H](CN(C)S(=O)(=O)c2ccccc2)O3)cc1 | -31.9%
62 | O=C(c1cccc(F)c1)N1CCCCN2[C@H](CO)[C@H](c3ccc(C#CC4(O)CCCC4)cc3)[C@H]2C1 | 11.6%
63 | C[C@@H]1CN([C@@H](C)CO)C(=O)c2c(c3ccccc3n2C)-c2ccccc2CO[C@@H]1CN(C)Cc1cccc(C(F)(F)F)c1 | -39%
